Results on 14 compounds are retold here after PubChem BioAssay.

Assay [1] is described as follows: liver-stage malaria parasite load reduction – cell-based, known kinase inhibitor set, luminescence, hepatoma host viability (AID 624392).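 Also: infected cells incubated roughly two days before readout.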 Conditions: Plasmodium liver stage in hepatoma cells, luciferase luminescence, concentration not given here; liver cell % of control: measured here: host liver cell viability; parasite % of control: stronger effect = lower value.
Assay [2] can be described thus: altered dexamethasone sensitivity, NF-kB reporter, cell-based, luciferase, IL-1B stimulus (AID 624486).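 As to percent of negative control (+Dex): 100% = mean signal of vehicle control wells on the plate.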 To be noted: IL-1B + dexamethasone, luminescence; percent of negative control (+Dex): actives lie on both sides, concentration not given here; z-score: measured here: IL-1B alone, no Dex.
Assay [3] can be described thus: C. elegans survival during P. aeruginosa infection – whole organism (AID 651566).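 Also: tested at 14 µM; sign flipped so higher z means a lower ratio.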 Conditions: C. elegans killed by P. aeruginosa, survival ratio.
Assay [4] can be described thus: pro-inflammatory signaling induction in mouse macrophages – cell-based, murine, luminescence (AID 652131). To be noted: murine macrophage pro-inflammatory reporter, stronger effect = higher value.
Assay [5] has as its target Cellular tumor antigen p53 (Homo sapiens) (UniProt P04637). Briefly: GFP-p53 level modulators in HPV16+ cells – imaging, known kinase inhibitor set, EGFP/DsRed ratio (AID 1053116).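 Also: cells exposed to compounds for 24 h at 37 °C before reading.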 To be noted: GFP-p53 stability, stronger effect = higher value; EGFP object count: measured here: GFP-p53 positive objects count.
The nature of assay [6]: inducers of IRF3 signaling, differentiated THP-1 – cell-based, PMA-stimulated THP-1, luminescence (AID 1053176). To be noted: PMA-differentiated THP-1, IRF3 reporter luminescence; stronger effect = higher value.
The nature of assay [7]: MELAS cybrid and Rieske KO viability enhancers – cell-based, MELAS cybrids, Rieske KO mouse fibroblasts, CellTiter-Glo, primary screen (AID 1508586;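 active = mean z-score across replicates of 1.96 or higher in either the MELAS or the Rieske mutant cell line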;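 also: z relative to plate mean and SD of compound and empty wells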). Conditions: low glucose.
Where [8] appears, read: MELAS cybrid survival, CellTiter-Glo 48 h, stronger effect = higher value.
[9] abbreviates: Rieske KO mouse fibroblast survival, CellTiter-Glo 72 h.

Active and inactive are the calls of the source. Unless noted, no rule for the calls is given here.

Sequence of Cellular tumor antigen p53 (Homo sapiens) (P04637 whole entry, looked up): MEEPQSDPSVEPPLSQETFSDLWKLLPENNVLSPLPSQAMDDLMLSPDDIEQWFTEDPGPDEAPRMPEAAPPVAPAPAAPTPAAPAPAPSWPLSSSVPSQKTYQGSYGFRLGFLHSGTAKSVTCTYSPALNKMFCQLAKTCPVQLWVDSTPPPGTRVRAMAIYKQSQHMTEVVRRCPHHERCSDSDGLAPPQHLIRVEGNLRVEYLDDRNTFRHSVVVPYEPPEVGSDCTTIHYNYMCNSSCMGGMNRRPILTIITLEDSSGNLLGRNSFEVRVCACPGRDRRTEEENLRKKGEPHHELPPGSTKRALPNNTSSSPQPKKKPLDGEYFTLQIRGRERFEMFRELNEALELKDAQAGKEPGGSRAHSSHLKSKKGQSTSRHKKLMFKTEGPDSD

As to `CN(C)C(=O)O[C@@H]1CN[C@@H](C#Cc2cc3ncnc(Nc4ccc(OCc5cccc(F)c5)c(Cl)c4)c3s2)C1`, in assay [1], the liver cell % of control was 108%. For the same compound, the parasite % of control in assay [1] was 112% (inactive). Moreover, the percent of negative control (+Dex) in assay [2] was 87% (inactive). The z-score was -0.155 in assay [2]; 0.705 (inactive) in assay [3]; -0.722 (inactive) in assay [4]; 0.394 (inactive) in assay [7] (setting [8]); -0.329 in assay [7] (setting [9]). Further, the EGFP object count in assay [5] worked out at 4. In addition, the EGFP/DsRed ratio in assay [5] was 0.0417 (inactive). For the same compound, the fraction signal in assay [6] was -0.0055 (inactive).
`CS(=O)(=O)Nc1ccc(-c2cc(-c3ccccc3)cc(C(N)=O)c2N)cc1` yielded a liver cell % of control in assay [1] of 89.1%. The parasite % of control in assay [1] was 126% (inactive). The percent of negative control (+Dex) in assay [2] was 88% (inactive). For the same compound, the z-score in assay [2] is -0.23; in assay [3], 1.28 (inactive); in assay [4] it was -1.08 (inactive); in assay [7] (setting [8]) it was 0.927 (inactive); in assay [7] (setting [9]), 0.162. Besides, the EGFP object count in assay [5] worked out at 2. The EGFP/DsRed ratio in assay [5] was 0.102 (inactive). For the same compound, the fraction signal in assay [6] is -0.0055 (inactive).
With `c1ccc(Oc2ccc(Nc3ncc(-c4ccccc4)o3)cc2)cc1`, in assay [1], the liver cell % of control turned out to be 103%. Further, the parasite % of control in assay [1] was 102% (inactive). Moreover, the percent of negative control (+Dex) in assay [2] was 110% (inactive). Moreover, the z-score in assay [2] is 1.91; in assay [3] it was 0.1 (inactive); in assay [4], 3.61 (inactive); in assay [7] (setting [8]), -0.198 (inactive); in assay [7] (setting [9]), -0.417. For the same compound, the EGFP object count in assay [5] was 4.5. Also, the EGFP/DsRed ratio in assay [5] was 0.122 (inactive). For the same compound, in assay [6], the fraction signal was 0.0065 (inactive).
For `COc1cccc(/C=N/Nc2ncnc3c2cnn3-c2cccc(OC)c2)c1`, the liver cell % of control in assay [1] is 96.7%. Further, in assay [1], the parasite % of control was 107% (inactive). Further, the percent of negative control (+Dex) in assay [2] was 91.5% (inactive). Further, the z-score in assay [2] was -0.3; in assay [3] it was -0.385 (inactive); in assay [4], 0.307 (inactive); in assay [7] (setting [8]) it was 0.209 (inactive); in assay [7] (setting [9]), -0.582. Also, the EGFP object count in assay [5] is 9. Further, the EGFP/DsRed ratio in assay [5] is 0.222 (inactive). In addition, the fraction signal in assay [6] is 0.0045 (inactive).
In the case of `COc1cc2c(cc1Nc1nc(N3CCc4ccccc43)c3cc[nH]c3n1)N(C(=O)CN(C)C)CC2`, the liver cell % of control in assay [1] turned out to be 75%. In assay [1], the parasite % of control is 160% (inactive). The percent of negative control (+Dex) in assay [2] was 104% (inactive). In addition, the z-score in assay [2] is 0.675; in assay [3], 0.56 (inactive); in assay [4], 0.168 (inactive); in assay [7] (setting [8]) it was -0.598; in assay [7] (setting [9]), 2.39. Also, the EGFP object count in assay [5] turned out to be 16.5. Also, the EGFP/DsRed ratio in assay [5] is 1.27 (inactive). Also, the fraction signal in assay [6] was -0.0105 (inactive).
In assay [1], `CCCN1CCC=C(c2ccc(Nc3nc(Nc4ccccc4C(N)=O)c4cc[nH]c4n3)c(C)c2)C1` came in with a liver cell % of control of 86.8%. Further, the parasite % of control in assay [1] was 580% (inactive). In addition, in assay [2], the percent of negative control (+Dex) was 88% (inactive). Further, the z-score in assay [2] is -0.67; in assay [3], 0.47 (inactive); in assay [4], -1.61 (inactive); in assay [7] (setting [8]), -0.329 (inactive); in assay [7] (setting [9]), 0.0526. Besides, the EGFP object count in assay [5] worked out at 4. Besides, the EGFP/DsRed ratio in assay [5] is 0.193 (inactive). In addition, in assay [6], the fraction signal is 0 (inactive).
`COc1ccc2c(-c3ccnc(Nc4cccc(OC(F)(F)F)c4)n3)cnn2n1` had a liver cell % of control in assay [1] of 77.9%. Besides, the parasite % of control in assay [1] was 166% (inactive). Also, in assay [2], the percent of negative control (+Dex) is 91% (inactive). In addition, the z-score in assay [2] is -0.08; in assay [3], -0.6 (inactive); in assay [4] it was -0.916 (inactive); in assay [7] (setting [8]), 0.611 (inactive); in assay [7] (setting [9]), -0.245. The EGFP object count in assay [5] worked out at 5.5. Besides, in assay [5], the EGFP/DsRed ratio was 0.0552 (inactive). For the same compound, in assay [6], the fraction signal was -0.005 (inactive).
Regarding `FC(F)(F)c1ccc(-c2nn3ncccc3c2-c2ccnc(Nc3ccc4c(c3)OCCO4)n2)cc1`, the liver cell % of control in assay [1] was 105%. Moreover, in assay [1], the parasite % of control is 77.8% (inactive). The percent of negative control (+Dex) in assay [2] is 110% (inactive). Moreover, the z-score was 0.735 in assay [2]; -0.48 (inactive) in assay [3]; 0.358 (inactive) in assay [4]; 0.512 (inactive) in assay [7] (setting [8]); 0.23 in assay [7] (setting [9]). The EGFP object count in assay [5] amounted to 5. Further, the EGFP/DsRed ratio in assay [5] was 0.479 (inactive). Also, the fraction signal in assay [6] is 0.001 (inactive).
Compound `O=C(O[C@H]1CN[C@H](C#Cc2cc3ncnc(Nc4ccc(OCc5cccc(F)c5)c(Cl)c4)c3s2)C1)N1CCOCC1` came in with a liver cell % of control in assay [1] of 89.4%. Besides, in assay [1], the parasite % of control was 117% (inactive). In addition, the percent of negative control (+Dex) in assay [2] is 74.5% (inactive). Besides, the z-score was -1.65 in assay [2]; 0.44 (inactive) in assay [3]; -0.505 (inactive) in assay [4]; -0.421 (inactive) in assay [7] (setting [8]); -0.498 in assay [7] (setting [9]). Besides, in assay [5], the EGFP object count is 4.5. Also, in assay [5], the EGFP/DsRed ratio was 0.0369 (inactive). In addition, the fraction signal in assay [6] was -0.0095 (inactive).
`O=C(Nc1n[nH]c2nc(-c3ccc(O)cc3)c(Br)cc12)C1CC1` gave a liver cell % of control in assay [1] of 74.6%. Besides, the parasite % of control in assay [1] is 71% (inactive). Also, the percent of negative control (+Dex) in assay [2] was 206% (active). The z-score in assay [2] was 0.485; in assay [3], 0.105 (inactive); in assay [4] it was -1.27 (inactive); in assay [7] (setting [8]) it was 7.51 (active); in assay [7] (setting [9]), -0.202. For the same compound, the EGFP object count in assay [5] is 2.5. In addition, the EGFP/DsRed ratio in assay [5] is 0.0391 (inactive). The fraction signal in assay [6] was -0.013 (inactive).
`Fc1cccc(COc2ccc(Nc3ncnc4sc(-c5ccco5)cc34)cc2Cl)c1` came in with a liver cell % of control in assay [1] of 85.8%. Also, in assay [1], the parasite % of control was 129% (inactive). Moreover, the percent of negative control (+Dex) in assay [2] was 89% (inactive). In addition, the z-score in assay [2] is -0.11; in assay [3], 0.87 (inactive); in assay [4] it was -0.392 (inactive); in assay [7] (setting [8]), -0.906 (inactive); in assay [7] (setting [9]), -0.52. Moreover, the EGFP object count in assay [5] came out at 4.5. In addition, in assay [5], the EGFP/DsRed ratio was 0.122 (inactive). Moreover, in assay [6], the fraction signal is -0.0105 (inactive).
Turning to `Cc1nnc(-c2cccc(-c3ccc(C(=O)NCC4CC4)cc3)c2)o1`, in assay [1], the liver cell % of control was 102%. In addition, the parasite % of control in assay [1] was 99.2% (inactive). Also, in assay [2], the percent of negative control (+Dex) was 89.5% (inactive). Besides, the z-score in assay [2] is -0.24; in assay [3], 0.175 (inactive); in assay [4], -0.114 (inactive); in assay [7] (setting [8]), 0.518 (inactive); in assay [7] (setting [9]), 0.121. Moreover, the EGFP object count in assay [5] was found to be 4. Besides, the EGFP/DsRed ratio in assay [5] was 0.0445 (inactive). Moreover, in assay [6], the fraction signal was -0.01 (inactive).
Compound `Nc1ccc(C#Cc2cncnc2Nc2ccc(OCc3cccc(F)c3)c(Cl)c2)cc1` showed a liver cell % of control in assay [1] of 98%. Besides, the parasite % of control in assay [1] is 136% (inactive). The percent of negative control (+Dex) in assay [2] was 106% (inactive). In addition, the z-score in assay [2] was 0.915; in assay [3], -0.52 (inactive); in assay [4], -0.735 (inactive); in assay [7] (setting [8]), -0.813 (inactive); in assay [7] (setting [9]), -0.0706. The EGFP object count in assay [5] was determined as 4. The EGFP/DsRed ratio in assay [5] was 0.276 (inactive). In assay [6], the fraction signal was 0.001 (inactive).
Take `CCn1c(-c2nonc2N)nc2c(C#CC(C)(C)O)nc(OCCNC)cc21`: the liver cell % of control in assay [1] amounted to 78.2%. The parasite % of control in assay [1] is 239% (inactive). In addition, the percent of negative control (+Dex) in assay [2] was 83.5% (inactive). The z-score in assay [2] was -0.295; in assay [3], 1.3 (inactive); in assay [4], -0.135 (inactive); in assay [7] (setting [8]), -0.95 (inactive); in assay [7] (setting [9]), -0.363. Further, the EGFP object count in assay [5] amounted to 10.5. The EGFP/DsRed ratio in assay [5] was 0.224 (inactive). In addition, the fraction signal in assay [6] was -0.006 (inactive).
